Among the data in publication PMC12864922, “TDP-43 directly inhibits mRNA accumulation in neurites through modulation of mRNA stability” are binding signal values, retold here.

To fix the notation:
B1: ENSMUSG00000028439.233|Fam219a (ssRNA)
RNA: GGGAGUUCUACAGUCCGACGAUCGCUUCGAUAUCCGCAUGCUACACCGACAGAGUCUUUUCAUACCAGAAGGAAUUUCUUCACAGGAGUUUCUGCAAAAGACUAUGACAUCUGUGUGUCUGUGGUCUCACGAGGUACCUGGAGGUGUAUGUGCACGGACAUGGGAAGUACGUGAAGAUUUAUUUCGGGAAAAGUGGUGUGUGUGUAGCUGUACUGGGUGUCAUGUAUGCUGUUGCUUCUGCUGCUGGUCUGGUCUGAGGGAGGAAAGCUGAGGCUGUAGCUCAGUGAGAUGGUGGCUCUCCCACUCUUGCGGUCGCACUAGUGUGGAAUUCUCGGGUGUCAAGG
B2: ENSMUSG00000058297.18|Spock2 (ssRNA)
RNA: GGGAGUUCUACAGUCCGACGAUCGCUUCGAUAUCCGCAUGCUAAGCCCUCGACGGCCUCGGCAGGCCAGGGUGCCGACGGCCAGAAAGACAGGCCAGAAGAGACCUGGACAACAGCAGGCAACUUAGCAAAUGGAUCCGGAAGUCAGUGCGGAGGACCCUGGCUCCAGUGGGGGAGGACUGGGGAGUGUGGCUUGUGUGUAUGUGUGAUAUGAGAUGUGUGUGUAUGAUGUGAGAUGUGAGUGUGUGAUGUGAGAUGUGUGUAUGUGAGAUGUGUGUGUGUGUGUGUGUGUGUGUGAUGUGAGCUCUUGCGGUCGCACUAGUGUGGAAUUCUCGGGUGUCAAGG
B3: ENSMUSG00000058297.21|Spock2|125:129;133:146;155:166;180:186;195:204;210:235 (ssRNA)
RNA: GGGAGUUCUACAGUCCGACGAUCGCUUCGAUAUCCGCAUGCUACAGGCCAGGGUGCCGACGGCCAGAAAGACAGGCCAGAAGAGACCUGGACAACAGCAGGCAACUUAGCAAAUGGAUCCGGAAGUCAGUGCGGAGGACCCUGGCUCCAGUGGGGGAGGACUGGGGACACACGCUACACACAUACACACAUAUGAGAACACACACAUACAUGUGAGAUGUGACACACACAUGUGAGAACACACAUACUGAGAACACACACACACACACACACACACACAUGUGAGUCACCCAAAGGUCCCUAUCUCUUGCGGUCGCACUAGUGUGGAAUUCUCGGGUGUCAAGG
B4: ENSMUSG00000058297.18|Spock2|143:147;151:164;173:184;198:204;213:222;228:253 (ssRNA)
RNA: GGGAGUUCUACAGUCCGACGAUCGCUUCGAUAUCCGCAUGCUAAGCCCUCGACGGCCUCGGCAGGCCAGGGUGCCGACGGCCAGAAAGACAGGCCAGAAGAGACCUGGACAACAGCAGGCAACUUAGCAAAUGGAUCCGGAAGUCAGUGCGGAGGACCCUGGCUCCAGUGGGGGAGGACUGGGGACACACGCUACACACAUACACACAUAUGAGAACACACACAUACAUGUGAGAUGUGACACACACAUGUGAGAACACACAUACUGAGAACACACACACACACACACACACACACAUGUGAGCUCUUGCGGUCGCACUAGUGUGGAAUUCUCGGGUGUCAAGG
B5: ENSMUSG00000058297.20|Spock2 (ssRNA)
RNA: GGGAGUUCUACAGUCCGACGAUCGCUUCGAUAUCCGCAUGCUACCUCGGCAGGCCAGGGUGCCGACGGCCAGAAAGACAGGCCAGAAGAGACCUGGACAACAGCAGGCAACUUAGCAAAUGGAUCCGGAAGUCAGUGCGGAGGACCCUGGCUCCAGUGGGGGAGGACUGGGGAGUGUGGCUUGUGUGUAUGUGUGAUAUGAGAUGUGUGUGUAUGAUGUGAGAUGUGAGUGUGUGAUGUGAGAUGUGUGUAUGUGAGAUGUGUGUGUGUGUGUGUGUGUGUGUGAUGUGAGUCACCCAAAGGUCUCUUGCGGUCGCACUAGUGUGGAAUUCUCGGGUGUCAAGG
B6: ENSMUSG00000058297.5|Spock2|221:225;229:242;251:259 (ssRNA)
RNA: GGGAGUUCUACAGUCCGACGAUCGCUUCGAUAUCCGCAUGCUAAGAAGAGGCAGGGGAGGAGGCCGAGGAGGAGGAGGGUGAGGCGGGUGAGGCAGAUGAUGGAGGCUACAUCUGGUAGAUAGCCCUCGACGGCCUCGGCAGGCCAGGGUGCCGACGGCCAGAAAGACAGGCCAGAAGAGACCUGGACAACAGCAGGCAACUUAGCAAAUGGAUCCGGAAGUCAGUGCGGAGGACCCUGGCUCCAGUGGGGGAGGACUGGGGACACACGCUACACACAUACACACAUAUGAGAACACACACAACUCUUGCGGUCGCACUAGUGUGGAAUUCUCGGGUGUCAAGG
B7: ENSMUSG00000058297.22|Spock2 (ssRNA)
RNA: GGGAGUUCUACAGUCCGACGAUCGCUUCGAUAUCCGCAUGCUAAGGGUGCCGACGGCCAGAAAGACAGGCCAGAAGAGACCUGGACAACAGCAGGCAACUUAGCAAAUGGAUCCGGAAGUCAGUGCGGAGGACCCUGGCUCCAGUGGGGGAGGACUGGGGAGUGUGGCUUGUGUGUAUGUGUGAUAUGAGAUGUGUGUGUAUGAUGUGAGAUGUGAGUGUGUGAUGUGAGAUGUGUGUAUGUGAGAUGUGUGUGUGUGUGUGUGUGUGUGUGAUGUGAGUCACCCAAAGGUCCCUAUGUUAUUCUCUUGCGGUCGCACUAGUGUGGAAUUCUCGGGUGUCAAGG
B8: ENSMUSG00000058297.19|Spock2|137:141;145:158;167:178;192:198;207:216;222:247 (ssRNA)
RNA: GGGAGUUCUACAGUCCGACGAUCGCUUCGAUAUCCGCAUGCUACGACGGCCUCGGCAGGCCAGGGUGCCGACGGCCAGAAAGACAGGCCAGAAGAGACCUGGACAACAGCAGGCAACUUAGCAAAUGGAUCCGGAAGUCAGUGCGGAGGACCCUGGCUCCAGUGGGGGAGGACUGGGGACACACGCUACACACAUACACACAUAUGAGAACACACACAUACAUGUGAGAUGUGACACACACAUGUGAGAACACACAUACUGAGAACACACACACACACACACACACACACAUGUGAGUCACCCCUCUUGCGGUCGCACUAGUGUGGAAUUCUCGGGUGUCAAGG
B9: ENSMUSG00000058297.21|Spock2 (ssRNA)
RNA: GGGAGUUCUACAGUCCGACGAUCGCUUCGAUAUCCGCAUGCUACAGGCCAGGGUGCCGACGGCCAGAAAGACAGGCCAGAAGAGACCUGGACAACAGCAGGCAACUUAGCAAAUGGAUCCGGAAGUCAGUGCGGAGGACCCUGGCUCCAGUGGGGGAGGACUGGGGAGUGUGGCUUGUGUGUAUGUGUGAUAUGAGAUGUGUGUGUAUGAUGUGAGAUGUGAGUGUGUGAUGUGAGAUGUGUGUAUGUGAGAUGUGUGUGUGUGUGUGUGUGUGUGUGAUGUGAGUCACCCAAAGGUCCCUAUCUCUUGCGGUCGCACUAGUGUGGAAUUCUCGGGUGUCAAGG
B10: ENSMUSG00000058297.19|Spock2 (ssRNA)
RNA: GGGAGUUCUACAGUCCGACGAUCGCUUCGAUAUCCGCAUGCUACGACGGCCUCGGCAGGCCAGGGUGCCGACGGCCAGAAAGACAGGCCAGAAGAGACCUGGACAACAGCAGGCAACUUAGCAAAUGGAUCCGGAAGUCAGUGCGGAGGACCCUGGCUCCAGUGGGGGAGGACUGGGGAGUGUGGCUUGUGUGUAUGUGUGAUAUGAGAUGUGUGUGUAUGAUGUGAGAUGUGAGUGUGUGAUGUGAGAUGUGUGUAUGUGAGAUGUGUGUGUGUGUGUGUGUGUGUGUGAUGUGAGUCACCCCUCUUGCGGUCGCACUAGUGUGGAAUUCUCGGGUGUCAAGG
B11: ENSMUSG00000058297.20|Spock2|131:135;139:152;161:172;186:192;201:210;216:241 (ssRNA)
RNA: GGGAGUUCUACAGUCCGACGAUCGCUUCGAUAUCCGCAUGCUACCUCGGCAGGCCAGGGUGCCGACGGCCAGAAAGACAGGCCAGAAGAGACCUGGACAACAGCAGGCAACUUAGCAAAUGGAUCCGGAAGUCAGUGCGGAGGACCCUGGCUCCAGUGGGGGAGGACUGGGGACACACGCUACACACAUACACACAUAUGAGAACACACACAUACAUGUGAGAUGUGACACACACAUGUGAGAACACACAUACUGAGAACACACACACACACACACACACACACAUGUGAGUCACCCAAAGGUCUCUUGCGGUCGCACUAGUGUGGAAUUCUCGGGUGUCAAGG

In all, about 9,900 sequences were measured (“r (bound/input frequency ratio)”: median about 0.7, highest 2% from about 6.5 on). The full list was thinned out, with the highest values kept by preference.

Sequence of TDP-43 (Q13148 whole entry): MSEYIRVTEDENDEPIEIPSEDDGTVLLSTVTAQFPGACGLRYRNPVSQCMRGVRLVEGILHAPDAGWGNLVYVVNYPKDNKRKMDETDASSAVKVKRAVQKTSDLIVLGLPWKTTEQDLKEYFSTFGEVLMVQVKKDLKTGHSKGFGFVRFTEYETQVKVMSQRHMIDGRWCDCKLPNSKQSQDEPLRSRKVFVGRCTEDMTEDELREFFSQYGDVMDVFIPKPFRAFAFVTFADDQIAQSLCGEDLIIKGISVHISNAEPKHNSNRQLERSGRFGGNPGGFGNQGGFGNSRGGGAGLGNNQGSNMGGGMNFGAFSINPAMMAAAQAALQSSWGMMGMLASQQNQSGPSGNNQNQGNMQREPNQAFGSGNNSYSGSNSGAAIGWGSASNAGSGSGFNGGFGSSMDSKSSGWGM

The target in the assay is TDP-43 (Homo sapiens, UniProt Q13148 1-414). Description: RNA Bind-n-Seq with designed 260-mer pool; 25 mM Tris-HCl, 150 mM KCl, 3 mM MgCl2, BSA (printed 500 mg/mL), 20 units/mL SUPERase IN; pH not stated; 500 nM RNA pool, 1 h, 4 C; TDP-43 5, 50, 500 nM; high values mean tight binding. The note with it: protein: recombinant; tags: SBP (GST cleaved off with PreScission; pGEX-GST-SBP). The method, boiled down:
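Streptavidin beads captured recombinant SBP-tagged TDP-43 at 5, 50 or 500 nM, and the beads were incubated for 1 h at 4 °C with 500 nM of an in vitro-transcribed pool of 260-nt 3′ UTR oligos in 25 mM Tris-HCl, 150 mM KCl, 3 mM MgCl2, BSA and SUPERase IN. After washing, bound RNA was eluted with biotin, reverse transcribed, PCR-amplified and sequenced. Binding is reported as R, the mapped-read-normalized abundance of each oligo in the bound sample divided by its abundance in the input. Two independent protein batches served as duplicates.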
For the molecule B1, the binding signal was 3.93 R (bound/input frequency ratio).

As to B2, the binding signal is 7.4 R (bound/input frequency ratio).

On to B3, for which the binding signal is 2.78 R (bound/input frequency ratio).

Take B4: the binding signal was 3.16 R (bound/input frequency ratio).

Consider B5, for which the binding signal is 8.16 R (bound/input frequency ratio).

With B6, the binding signal was 2.97 R (bound/input frequency ratio).

With B7, the binding signal is 5.79 R (bound/input frequency ratio).

Consider B8, for which the binding signal was 3.73 R (bound/input frequency ratio).

B9: the binding signal was 6.78 R (bound/input frequency ratio).

Take B10: the binding signal is 6.67 R (bound/input frequency ratio).

Turning to B11, the binding signal was 1.82 R (bound/input frequency ratio).
